High-throughput results from PubChem BioAssay.
The sample as a whole holds a higher share of hits than the screen did.
miR122 inh = miR-122 sensor activation. Huh7 psiCHECK-miR122 Renilla luciferase sensor, 48 h. activation, % at 12.5 µM. hit rate 0.14% among 340,000;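 active = mean activation of 30% or more, with every replicate also reaching 30%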;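 note: 0% = median of neutral control wells and 100% = median of positive control wells; higher luciferase signal means stronger suppression of miR-122 activity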
An asterisk follows results filed as active.

For CCCCN1C=C(C(=O)OC)C(c2ccccc2C(F)(F)F)C(C(=O)OC)=C1 the results were miR122 inh 31*.
C/C=C/c1ccc2c(c1)O[C@@H](CN(C)C(=O)Cc1ccccn1)[C@@H](C)CN([C@@H](C)CO)S2(=O)=O was read as miR122 inh 0.
`C[C@H]1CN([C@@H](C)CO)C(=O)c2cc(C#CC3(O)CCCC3)cnc2O[C@H]1CN(C)S(=O)(=O)c1cccc(F)c1` gave miR122 inh -4.
Screening C/C=C/c1ccc2c(c1)O[C@@H](CN(C)CCC)[C@@H](C)CN([C@H](C)CO)S2(=O)=O returned miR122 inh 2.
CC(C)CC#Cc1cnc2c(c1)C(=O)N([C@@H](C)CO)C[C@@H](C)[C@H](CN(C)C(=O)Cc1ccccc1)O2 was read as miR122 inh 6.
Screening COc1cccc(C#Cc2cnc3c(c2)C(=O)N([C@@H](C)CO)C[C@H](C)[C@@H](CN(C)C(=O)C2CCCCC2)O3)c1 returned miR122 inh -2.
For CO[C@@H]1CN(C)C(=O)c2cc(NC(=O)NC(C)C)ccc2OC[C@@H](C)N(C(=O)NC(C)C)C[C@H]1C the results were miR122 inh -7.
`COc1ccc2[nH]c(=O)c(COC(=O)c3ccco3)cc2c1` gave miR122 inh 31*.
Screening C[C@H](CO)N1C[C@H](C)[C@H](CN(C)C)Oc2cc(-c3ccc(C(=O)N(C)C)cc3)ccc2S1(=O)=O returned miR122 inh 2.
For CC(C)C#Cc1ccc2c(c1)O[C@H](CN(C)C(=O)CN(C)C)[C@H](C)CN([C@H](C)CO)S2(=O)=O the results were miR122 inh 10.
`COc1ccc(S(=O)(=O)N(C)C[C@@H]2Oc3cc(-c4cccc(F)c4)ccc3S(=O)(=O)N([C@@H](C)CO)C[C@H]2C)cc1` gave miR122 inh 40*.
Screening O=C(Nc1ccc2c(c1)OCCO2)C1CCN(S(=O)(=O)c2ccccc2)CC1 returned miR122 inh -177.
`Cc1cc(OCC(O)CN2CCOCC2)cc(C)c1Cl` (configuration not stated) gave miR122 inh -91.
Screening CO[C@@H]1CN(C)C(=O)c2ccc(NS(=O)(=O)c3ccc(C)cc3)cc2OC[C@H](C)N(C)C[C@@H]1C returned miR122 inh 1.
For COCC#Cc1ccc2c(c1)O[C@@H](CN(C)C(=O)C1CCOCC1)[C@@H](C)CN([C@@H](C)CO)S2(=O)=O the results were miR122 inh 2.
For COc1ccccc1-c1cnc2c(c1)C(=O)N([C@H](C)CO)C[C@@H](C)[C@H](CN(C)Cc1ccccc1)O2 the results were miR122 inh -5.
COc1cccc(C#Cc2ccc3c(c2)O[C@@H](CN(C)C(C)=O)[C@H](C)CN([C@@H](C)CO)S3(=O)=O)c1 was read as miR122 inh -1.
CCC(=O)N(C)C[C@@H]1Oc2cc(C#Cc3cccnc3)ccc2S(=O)(=O)N([C@@H](C)CO)C[C@@H]1C was read as miR122 inh 4.
C[C@H]1CN([C@@H](C)CO)S(=O)(=O)c2ccc(C#Cc3ccncc3)cc2O[C@@H]1CN(C)C(=O)c1ccncc1 was read as miR122 inh -18.
CCCNC(=O)N1C[C@@H](C)[C@H](OC)CN(C)C(=O)c2cc(NS(=O)(=O)CC)ccc2OC[C@@H]1C was read as miR122 inh 1.
`CCN(CC)CCNC(=O)c1ccc(NC(=O)c2cn(-c3ccc(F)cc3)nc2-c2cccc(OC)c2)cc1` gave miR122 inh 68*.
C[C@@H]1CN([C@@H](C)CO)S(=O)(=O)c2ccc(C#C[C@@H](C)O)cc2O[C@@H]1CN(C)C(=O)c1ccncc1 was read as miR122 inh 13.
`C[C@H]1CN([C@@H](C)CO)C(=O)c2cccc(NC(=O)c3ccncc3)c2O[C@@H]1CN(C)CC1CCCCC1` gave miR122 inh -91.
For O=S(=O)(Nc1ccc2ccccc2c1)c1ccccc1 the results were miR122 inh -170.
Screening CC(C)C#Cc1cnc2c(c1)C(=O)N([C@@H](C)CO)C[C@@H](C)[C@H](CN(C)C(=O)CC1CC1)O2 returned miR122 inh -16.
CC(=O)Nc1ccc(NS(=O)(=O)c2ccc3ccccc3c2)cc1 was read as miR122 inh -105.
`C[C@H]1CN([C@@H](C)CO)C(=O)c2cc(C#CCc3ccccc3)cnc2O[C@H]1CN(C)Cc1ccccn1` gave miR122 inh -4.
For COCC#Cc1ccc2c(c1)O[C@H](CN(C)C(=O)C1CCOCC1)[C@@H](C)CN([C@H](C)CO)S2(=O)=O the results were miR122 inh -3.
`C[C@H](CO)N1C[C@H](C)[C@H](CN(C)C(=O)C2CC2)Oc2ncc(-c3cccnc3)cc2C1=O` gave miR122 inh -9.
`COCC(=O)N(C)C[C@H]1Oc2ncc(C#Cc3ccccc3OC)cc2C(=O)N([C@H](C)CO)C[C@H]1C` gave miR122 inh 9.
For CCCN1C[C@H](C)[C@@H](OC)CN(C)C(=O)c2ccc(NC(=O)COC)cc2OC[C@@H]1C the results were miR122 inh 0.
CN1C(=O)c2cc(NS(=O)(=O)c3ccc(Cl)cc3)ccc2OC[C@H]2O[C@H](CC(=O)N3CCc4ccccc4C3)CC[C@@H]21 was read as miR122 inh 33*.
C[C@H]1CN([C@@H](C)CO)C(=O)c2cc(/C=C/c3ccccc3)cnc2O[C@@H]1CN(C)C(=O)C1CCOCC1 was read as miR122 inh 2.
Screening CCCNC(=O)N(C)C[C@@H]1Oc2cc(C#Cc3cccc(F)c3)ccc2S(=O)(=O)N([C@@H](C)CO)C[C@@H]1C returned miR122 inh -4.
C[C@@H]1CN([C@H](C)CO)C(=O)c2cc(C#Cc3cccnc3)cnc2O[C@H]1CN(C)S(C)(=O)=O was read as miR122 inh -1.
`CCCNC(=O)N1C[C@@H]2[C@H](c3ccccc31)[C@@H](CO)N2Cc1cc(F)ccc1F` gave miR122 inh 36*.
`CCCC#Cc1ccc2c(c1)O[C@H](CN(C)C(=O)CC)[C@H](C)CN([C@H](C)CO)S2(=O)=O` gave miR122 inh 1.
`COc1cc2c(cc1OC)C(c1ccc(-c3ccc(Cl)c(Cl)c3)o1)=NCC2` gave miR122 inh 44*.
For C[C@H](CO)N1C[C@H](C)[C@@H](CN(C)C(=O)c2ccncc2)Oc2ncc(/C=C/c3ccccc3)cc2C1=O the results were miR122 inh 9.
For CC(C)CC#Cc1cnc2c(c1)C(=O)N([C@H](C)CO)C[C@@H](C)[C@H](CN(C)CC1CCOCC1)O2 the results were miR122 inh -3.
Cc1cc(C)c2c(c1)/C(=C/C(=O)c1ccc(Br)s1)C(=O)N2 was read as miR122 inh 43*.
For COc1cccc(C(=O)N2C[C@H]3[C@@H](c4ccccc42)[C@@H](CO)N3C(=O)c2ccc(F)cc2)c1 the results were miR122 inh -229.
For CC(C)C#Cc1ccc2c(c1)O[C@H](CN(C)C(=O)CC1CC1)[C@H](C)CN([C@@H](C)CO)S2(=O)=O the results were miR122 inh 3.
Screening CCNC(=O)C[C@@H]1CC[C@H]2[C@@H](COc3ccc(NC(=O)Nc4ccc(F)cc4)cc3C(=O)N2C)O1 returned miR122 inh 50*.
CN1C(=O)c2cc(NC(=O)c3ccc(C(F)(F)F)cc3)ccc2OC[C@@H]2O[C@H](CC(=O)NC3Cc4ccccc4C3)CC[C@H]21 was read as miR122 inh 37*.
`C[C@H]1CN([C@@H](C)CO)S(=O)(=O)c2ccc(-c3ccc(C(=O)N(C)C)cc3)cc2O[C@H]1CN(C)C(=O)C1CCC1` gave miR122 inh 43*.
